Results on 40 compounds are retold here after the supplement of paper PMC9925115.

The structures appear in SMILES notation.

The subject of this test is FLX1 + dox-induced PRKAR1A G325D. Put plainly: difference in log2 fold change of viability vs plate median (dox-induced PRKAR1A G325D minus uninduced); higher = compound less effective when PKA is inhibited. The settings on record: concentration: not stated (2 or 5 uM); 5 days. On the procedure:
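For each plate a log2 fold change vs the plate median was derived, and the values without dox were subtracted from those with dox, averaged over three biological replicates.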
For the compound `Cc1cc([C@@H](C)Nc2ccccc2C(=O)O)c2nc(N3CCOCC3)cc(=O)n2c1`, the “difference in log2 fold change of viability” value (“difference in log2 fold change” for short) is 0.0369.
Turning to `O=C(NOCC1CC1)c1ccc(F)c(F)c1Nc1ccc(I)cc1Cl`, the “difference in log2 fold change” value turned out to be 0.453.
`CCn1c(N)c(C(=O)NC)c(=O)c2ccc(C#CC(C)(O)COC)nc21` (stereo not given): the “difference in log2 fold change” value was 0.0292.
Next, `CCc1nc(-c2cccc(C)c2)c(-c2ccnc(NC(=O)c3ccccc3)c2)s1`: 0.387; `CC[C@@H]1C(=O)N(C)c2cnc(Nc3ccc(C(=O)N[C@H]4CC[C@H](N5CCN(CC6CC6)CC5)CC4)cc3OC)nc2N1C(C)C` [Volasertib (BI 6727)]: -0.0557; `COc1ccc(S(=O)(=O)N(C(C)=O)c2ccccc2/C=C/c2cc[n+]([O-])cc2)cc1`: 0.0942.
As to `Cc1c(NC(=O)c2ccc(C(C)(C)C)cc2)cccc1-c1cn(C)c(=O)c(Nc2ccc(C(=O)N3CCOCC3)cc2)n1`, the “difference in log2 fold change” value stood at 0.119.
As for `CC1(COc2ccc3c(c2)ncn3-c2ccc3cccc(N4CCC(N)CC4)c3n2)COC1`, the “difference in log2 fold change” value was -0.0241.
For the compound `Oc1cccc(-c2nc(N3CCOCC3)c3oc4ncccc4c3n2)c1`, the “difference in log2 fold change” value was determined as 0.496.
The same measure for `COc1cc(Nc2ncc(F)c(Nc3ccc4c(n3)NC(=O)C(C)(C)O4)n2)cc(OC)c1OC`: -0.353; for `Cn1cc(C2=C(c3ccc(Cl)cc3Cl)C(=O)NC2=O)c2ccccc21`: 0.189.
Turning to `C[C@@H]1CN(CC(=O)Nc2ccc3c(c2)Cc2cccc(-c4cc(=O)cc(N5CCOCC5)o4)c2S3)C[C@H](C)O1`, the “difference in log2 fold change” value is -0.0572.
With `Cc1ccc(NC(=O)c2cccc(N(C)C)c2)cc1NC(=O)c1ccc(O)cc1`, the “difference in log2 fold change” value was 0.402.
Take `Cc1cc(F)c(Nc2ncnc3cc(OCc4ccccc4)ccc23)cc1O`: the “difference in log2 fold change” value was found to be 0.0836.
In the case of `CNC(=O)c1cc(Oc2ccc(NC(=O)Nc3ccc(Cl)c(C(F)(F)F)c3)c(F)c2)ccn1` [Regorafenib (BAY 73-4506)], the “difference in log2 fold change” value is -0.347.
In the case of `O=C(NCc1cccc(O)c1)Nc1nc(-c2ccncc2)cs1`, the “difference in log2 fold change” value is -0.0799.
`S=C(NCc1ccc2c(c1)OCO2)N1CCN(c2ncnc3c2oc2ccccc23)CC1` [Amuvatinib (MP-470)]: the “difference in log2 fold change” value is 0.22.
Next, `O=C1Nc2ccc(I)cc2/C1=C/c1cc(Br)c(O)c(Br)c1`: 1.35; `Cc1cnc(NC(=O)Nc2cc(Br)c(C)cc2OC[C@@H]2CNCCO2)cn1`: 1.29.
Consider `C[C@@H](NC(=O)c1ncnc(N)c1Cl)c1ncc(C(=O)Nc2cc(C(F)(F)F)c(Cl)cn2)s1`, for which the “difference in log2 fold change” value is -0.193.
Turning to `COc1cc(F)c(F)c(Nc2ccc(I)cc2F)c1NS(=O)(=O)C1(C[C@H](O)CO)CC1` [Refametinib (RDEA119, Bay 86-9766)], the “difference in log2 fold change” value is 0.183.
The same measure for `Nc1cccc(-c2cc3c(Oc4cccc(O)c4)ncnc3[nH]2)c1`: -0.478.
For the compound `Cn1c(Nc2ccc(C(F)(F)F)cc2)nc2cc(Oc3ccnc(-c4ncc(C(F)(F)F)[nH]4)c3)ccc21`, the “difference in log2 fold change” value was -0.588.
Take `Cn1cc(-c2ccc3nnc(C(F)(F)c4ccc5ncccc5c4)n3n2)cn1`: the “difference in log2 fold change” value was determined as 0.158.
`CCn1c2ccccc2c2cc(Nc3ccnc(NCCCN4CCOCC4)n3)ccc21`: the “difference in log2 fold change” value came out at 0.808.
On to `COc1cc2c(c(OC)c1OC)-c1c(cc3c(c1OC)OCO3)CC(C)C(C)C2` (stereo not given) [Schisandrin B (Sch B)], for which the “difference in log2 fold change” value amounted to 0.277.
For `COc1cc(Nc2ncc3c(n2)-c2ccc(Cl)cc2C(c2c(F)cccc2OC)=NC3)ccc1C(=O)O` [Alisertib (MLN8237)], the “difference in log2 fold change” value was -0.903.
`N#CC1(c2ccc(NC(=O)c3cccnc3NCc3ccncc3)cc2)CCCC1` [Apatinib]: the “difference in log2 fold change” value worked out at 0.497.
On to `COc1ccccc1-c1cc(Nc2cccc(CS(N)(=O)=O)c2)ncn1`, for which the “difference in log2 fold change” value came to 0.055.
Next, `Cc1[nH]nc2ccc(-c3cncc(OC[C@@H](N)Cc4ccccc4)c3)cc12`: 0.18; `C=CC(=O)Nc1cccc(Oc2nc(Nc3ccc(N4CCN(C)CC4)cc3)ncc2Cl)c1`: -0.131.
The same measure for `Cc1nc(N)sc1-c1ccnc(Nc2ccc(N3CCOCC3)cc2)n1`: 0.455.
The same measure for `O=C(NOCC(O)CO)c1cc(Br)c(F)c(F)c1Nc1ccc(I)cc1F` (stereo not given): -1.06; for `CN1CCN(c2ccc3nc(-c4c(N)c5c(F)cccc5[nH]c4=O)[nH]c3c2)CC1` [Dovitinib (TKI-258, CHIR-258)]: 0.0764.
For the compound `C=CC(=O)Nc1cccc(Nc2nc(Nc3ccc(NC4CN(CCF)C4)cc3OC)ncc2C(F)(F)F)c1`, the “difference in log2 fold change” value was -0.839.
As for `CSc1cccc(Nc2ncc3cc(-c4c(Cl)cccc4Cl)c(=O)n(C)c3n2)c1`, the “difference in log2 fold change” value was -0.0582.
In the case of `CC(C)(C)c1cc(NC(=O)Nc2ccc(-c3cn4c(n3)sc3cc(OCCN5CCOCC5)ccc34)cc2)no1` [Quizartinib (AC220)], the “difference in log2 fold change” value turned out to be 0.254.
Next, `CO[C@H]1C[C@@H]2CC[C@@H](C)[C@@](O)(O2)C(=O)C(=O)N2CCCC[C@H]2C(=O)O[C@H]([C@H](C)C[C@@H]2CC[C@@H](OCCO)[C@H](OC)C2)CC(=O)[C@H](C)/C=C(\C)[C@@H](O)[C@@H](OC)C(=O)[C@H](C)C[C@H](C)/C=C/C=C/C=C/1C` [Everolimus (RAD001)]: -1.32; `O=c1c(O)c(-c2ccc(O)c(O)c2)oc2cc(O)cc(O)c12` [Quercetin]: -0.0725.
Turning to `N#CC(=C(/N)Sc1ccccc1N)/C(C#N)=C(\N)Sc1ccccc1N`, the “difference in log2 fold change” value worked out at 0.518.
